Data taken from PubChem BioAssay (Tox21).
Several values for one entry are separate records, joined by “and”; a condition that tells them apart may be missing. Identical values can stand only once. Records with an inconclusive call do not appear. Activity calls are given as the source filed them. Unless noted, calls follow the shape of the dose curve; as a rule, active = well fitted curve in the direction sought with a large enough effect in the repeat runs; inconclusive = weak or mixed curves; inactive = no such curve, though single readings can be large; an effect the other way counts as inactive or inconclusive.

Key:
[1] = qHTS assay to identify small molecule agonists of H2AX (AID 1224845; active = well fitted activation curve with a large enough effect in the signal ratio in the repeat runs, not every such curve was filed as active; the % refers to the signal ratio; also: potency is read from the fitted curve at half-maximal effect)
How it was run: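 Wild-type CHO-K1 cells, plated overnight, exposed 3hr at 37C to 15 concentrations (0.76% DMSO final). Lysed, then HTRF anti-pH2AX (S139) cryptate and anti-H2AX-d2 antibodies, 24 hr room temperature; 665/620 nm emission read.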

[2] = qHTS assay to identify small molecule antagonists of the estrogen related receptor (ERR) signaling pathway from Tox21 library (AID 1224848); also: nearly all actives have a fitted effect of over 50% in size; also: potency is read from the fitted curve at half-maximal effect
How it was run: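 Luminescent reporter read-out (ONE-Glo) from NTP's ERR cell line after 18 h treatment at 37 C with DMSO-dissolved Tox21 compounds; cells pre-plated 6 h beforehand at 2,000 per well.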

[3] = qHTS assay to identify small molecule agonists of the estrogen related receptor (ERR) signaling pathway from Tox21 library (AID 1224849; calls by dose curve; also: nearly all actives have a fitted effect of over 15% in size); settings: ERR reporter cell line, ONE-Glo luciferase, 18 h; at 92.4 µM (top of the series) unless noted
How it was run: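 We plated ERR reporter cells, waited 6 h, added compounds in DMSO by pin tool and incubated them 18 h at 37 C. ONE-Glo was then added and luminescence read after 30 min.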

[4] = qHTS RealTime-Glo MT Cell Viability Assay in HepG2 cells - 24 hour (AID 1224867); also: nearly all actives have a fitted effect of over 50% in size; also: potency is read from the fitted curve at half-maximal effect
How it was run: (§1)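 HepG2 cells (600/well) were dispensed with RealTime-Glo reagents, incubated 5 h at 37 °C, then treated with compounds in DMSO for up to 40 h. Nonlytic NanoLuc luminescence reflecting viable cells was read at each stated time point.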

[5] = qHTS RealTime-Glo MT Cell Viability Assay in HEK293 cells - 32 hour (AID 1224868); also: nearly all actives have a fitted effect of over 50% in size; also: potency is read from the fitted curve at half-maximal effect
How it was run: (§2)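 HEK293 cells seeded with NanoLuc/prosubstrate reagent, rested 5 h at 37 C, then dosed and kept at 37 C up to 40 h. Nonlytic real-time luminescence from viable cells read at 0, 8, 16, 24, 32 and 40 h.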

[6] = A CellTox Green Cytotoxicity Assay to monitor cytotoxicity in HEK293 cells - 0 hour (AID 1224869); also: nearly all actives have a fitted effect of over 50% in size
How it was run: (§3)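 Each value comes from one timepoint of a single continuous run in which HEK293 cells with CellTox Green were exposed to compound for up to 40 h at 37 C, dye fluorescence rising with cell death.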

[7] = qHTS RealTime-Glo MT Cell Viability Assay in HepG2 cells - 40 hour (AID 1224870); also: nearly all actives have a fitted effect of over 50% in size
How it was run: (§4)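 HepG2 cells (600/well) mixed with RealTime-Glo MT reagent, settled 5 h at 37 C/5% CO2 before compound addition. Nonlytic NanoLuc luminescence from viable-cell prosubstrate reduction read repeatedly during 40 h treatment at 37 C.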

[8] = A CellTox Green Cytotoxicity Assay to monitor cytotoxicity in HEK293 cells - 40 hour (AID 1224871); also: nearly all actives have a fitted effect of over 45% in size; also: potency is read from the fitted curve at half-maximal effect
How it was run: as §3

[9] = qHTS RealTime-Glo MT Cell Viability Assay in HepG2 cells - 8 hour (AID 1224873); also: nearly all actives have a fitted effect of over 55% in size
How it was run: as §4

[10] = qHTS RealTime-Glo MT Cell Viability Assay in HEK293 cells - 40 hour (AID 1224874); settings: RealTime-Glo luminescence; max response: active compounds read low; also: nearly all actives have a fitted effect of over 50% in size; also: potency is read from the fitted curve at half-maximal effect
How it was run: (§5)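 qHTS format; HEK293 cells with NanoLuc/prosubstrate reagent, 37 C/5% CO2 for 5 h pre-dosing; compounds 23 nL in DMSO; luminescence at each time point reflects viable cells.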

[11] = A CellTox Green Cytotoxicity Assay to monitor cytotoxicity in HEK293 cells - 24 hour (AID 1224875); also: nearly all actives have a fitted effect of over 45% in size; also: potency is read from the fitted curve at half-maximal effect
How it was run: as §3

[12] = A CellTox Green Cytotoxicity Assay to monitor cytotoxicity in HepG2 cells - 16 hour (AID 1224876); also: nearly all actives have a fitted effect of over 45% in size
How it was run: (§6)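 Continuous culture of HepG2 cells with a membrane-impermeant DNA dye; rising fluorescence marks dead cells. Compound exposure lasted up to 40 h at 37 C, with reads every 8 h from 0 h.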

[13] = qHTS RealTime-Glo MT Cell Viability Assay in HepG2 cells - 32 hour (AID 1224877); also: nearly all actives have a fitted effect of over 55% in size; also: potency is read from the fitted curve at half-maximal effect
How it was run: as §1

[14] = A CellTox Green Cytotoxicity Assay to monitor cytotoxicity in HepG2 cells - 24 hour (AID 1224878); also: nearly all actives have a fitted effect of over 45% in size
How it was run: as §6

[15] = A CellTox Green Cytotoxicity Assay to monitor cytotoxicity in HepG2 cells - 40 hour (AID 1224879); also: nearly all actives have a fitted effect of over 40% in size; also: potency is read from the fitted curve at half-maximal effect
How it was run: as §6

[16] = qHTS RealTime-Glo MT Cell Viability Assay in HEK293 cells - 0 hour (AID 1224880); also: nearly all actives have a fitted effect of over 45% in size; also: potency is read from the fitted curve at half-maximal effect
How it was run: as §5

[17] = qHTS assay to identify small molecule agonists of the hypoxia (HIF-1) signaling pathway (AID 1224846; active = well fitted activation curve with a large enough effect in the signal ratio in the repeat runs, not every such curve was filed as active; the % refers to the signal ratio; also: potency is read from the fitted curve at half-maximal effect)
How it was run: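 Measured by blue/green FRET after loading CCF4-AM: beta-lactamase expressed from a hypoxia response element in ME-180 cells. Test agents were delivered in DMSO and left 17 hrs; cells had been plated 5 hrs earlier in low-serum (0.5% dialyzed FBS) medium.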

[18] = qHTS assay to identify small molecule agonists of H2AX - cell viability counter screen (AID 1224847; calls by dose curve; also: nearly all actives have a fitted effect of over 30% in size; also: potency is read from the fitted curve at half-maximal effect)
How it was run: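 After overnight plating of 1000 CHO-K1 cells per well, a 15-concentration compound series was applied for 3 hr at 37C. Luminescence from CellTiter-Glo, read following 30 min at room temperature, reflected cell viability.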

[19] = qHTS RealTime-Glo MT Cell Viability Assay in HEK293 cells - 16 hour (AID 1224872); also: nearly all actives have a fitted effect of over 50% in size; also: potency is read from the fitted curve at half-maximal effect
How it was run: as §2
% is scaled to controls: 0 for no effect and ±100 for the full control effect.

CCOC(=O)NCCOc1ccc(Oc2ccccc2)cc1
inactive: Potency [1] | activity change, positive = activation [3] -42.2% | Potency [4] | Potency [6] | Potency [7] | Potency [8] | Potency [9] | Potency [11] | Potency [12] | Potency [13] | Potency [14] | Potency [15] | Potency [16]
active: Potency [2] 19.3 µM | Potency [5] 21.9 µM | Potency [10] 21.9 µM

CCCCc1nc2cccnc2n1Cc1ccc(-c2ccccc2-c2nnn[nH]2)cc1
inactive: Potency [17] | Potency [18] | Potency [4] | Potency [6] | Potency [7] | Potency [8] | Potency [9] | Potency [11] | Potency [12] | Potency [13] | Potency [14]
active: Potency [16] 21.9 µM

CCN(CC)c1ccc(C(=C2C=CC(=[N+](CC)CC)C=C2)c2cc(S(=O)(=O)O)ccc2S(=O)(=O)[O-])cc1
inactive: Potency [17] | Potency [4] | Potency [5] | Potency [6] | Potency [7] | Potency [8] | Potency [19] | Potency [9] | max response [10] 0.738% | Potency [11] | Potency [12] | Potency [14] | Potency [15] | Potency [16]
active: Potency [18] 22 µM | Potency [2] 11.9 µM

c1ccc(-c2ccccn2)nc1
inactive: Potency [18] | Potency [5] | Potency [6] | Potency [7] | Potency [8] | Potency [19] | Potency [9] | max response [10] -0.479% | Potency [11] | Potency [13] | Potency [14] | Potency [15] | Potency [16]

CC(CC=O)c1ccccc1 (centres undefined)
inactive: Potency [17] | Potency [18] | Potency [4] | Potency [5] | Potency [6] | Potency [7] | Potency [8] | Potency [19] | Potency [9] | max response [10] 0.684% | Potency [11] | Potency [12] | Potency [14] | Potency [15] | Potency [16]

O=S(c1cc(Cl)cc(Cl)c1O)c1cc(Cl)cc(Cl)c1O
inactive: Potency [1] | Potency [2] | Potency [4] | Potency [5] | Potency [6] | Potency [7] | Potency [8] | Potency [19] | Potency [9] | max response [10] -7.88% | Potency [11] | Potency [12] | Potency [13] | Potency [14] | Potency [15] | Potency [16]

C=CC(=O)OCCOCCOCCOCCOC(=O)C=C
active: Potency [1] 50.8 µM and 50 µM | Potency [4] 43.2 µM | Potency [5] 34.8 µM and 24.3 µM | Potency [8] 49.2 µM and 48.5 µM | Potency [19] 43.2 µM | Potency [10] 31.1 µM and 19.3 µM | Potency [13] 48.5 µM | Potency [15] 24.7 µM and 13.7 µM
inactive: Potency [6] | Potency [11] | Potency [12] | Potency [14] | Potency [16]

CC(C)Nc1ccc(NC(C)C)c2c1C(=O)c1ccccc1C2=O
active: Potency [18] 26.3 µM | Potency [8] 25.5 µM | Potency [11] 25.5 µM | Potency [15] 8.07 µM
inactive: Potency [17] | Potency [5] | Potency [6] | Potency [7] | Potency [19] | Potency [9] | max response [10] -6.09% | Potency [12] | Potency [16]

Cn1c(=O)cc(Oc2ccc(F)cc2F)c2cnc(NCC(C)(C)O)nc21
inactive: Potency [17] | activity change, positive = activation [3] -55.2% | Potency [6] | Potency [8] | Potency [9] | Potency [11] | Potency [12] | Potency [13] | Potency [14] | Potency [15] | Potency [16]
active: Potency [2] 30.6 µM

O=C(Cl)c1cc(C(=O)Cl)cc(C(=O)Cl)c1
inactive: Potency [1] | Potency [18] | Potency [16]
active: Potency [5] 49 µM | Potency [10] 49 µM

C#C[C@]1(O)CC[C@H]2[C@@H]3CCc4cc(OC5CCCC5)ccc4[C@H]3CC[C@@]21C
active: Potency [18] 49.2 µM | Potency [5] 23.9 µM | Potency [10] 23.9 µM
inactive: Potency [1] | Potency [6] | Potency [7] | Potency [11] | Potency [16]

Cc1oc2c(NC(=O)c3c(Cl)cccc3Cl)cccc2c1C(C)(C)O
active: Potency [17] 17.4 µM | Potency [2] 30.6 µM | Potency [15] 38.9 µM
inactive: Potency [4] | Potency [6] | Potency [8] | Potency [11] | Potency [12] | Potency [14] | Potency [16]

CCOc1ccc(N)c([N+](=O)[O-])c1
inactive: Potency [17] | Potency [18] | Potency [2] | Potency [4] | Potency [8] | Potency [9] | Potency [11] | Potency [12] | Potency [13] | Potency [14] | Potency [15] | Potency [16]

COc1ccc(C(=O)Nc2nc3ccccc3c(NCc3ccccc3)c2C#N)cc1
inactive: Potency [17] | Potency [18] | Potency [2] | Potency [5] | Potency [6] | Potency [7] | Potency [8] | Potency [19] | max response [10] -18.2% | Potency [11] | Potency [12] | Potency [14] | Potency [16]
